66 sequences from PubChem BioAssay AID1159506 (National Center for Advancing Translational Sciences (NCATS), 2015) can be followed below.

In all, about 59,000 sequences were measured (the read-out: median about -0.00055, lowest 2% from about -2 on). This is one part of a sample in which the lowest values are shown more often than they occur.

The test is described as follows: Identification of proteins required for the processing of the EWS-FLI1 nascent transcript.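 Note: robust z of luciferase light less the median z of siRNAs with the same seed.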 To be noted: TC32 Ewing sarcoma NR0B1-luc vs CMV-luc (EWS-FLI1 target promoter against control promoter), 48 h; screened at 20 nM (by protocol). The gist of the method: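 TC32 Ewing sarcoma cells carrying NR0B1-promoter or CMV-promoter luciferase reporters were reverse-transfected with single siRNAs at 20 nM, three per gene genome-wide. Luminescence was read after 48 h and normalized to non-targeting controls.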
UCGUCUAAAAUGACUAACG against SACS had a seed-corrected z-score of 0.485.

In turn, UAAUCUUUUCAUGCAACUC against SNCA-AS1 came in with a seed-corrected z-score of -2.06.

In turn, UUUGUUGUCUGGUUGGAGC against ZDHHC14 returned a seed-corrected z-score of -0.328.

On to UUUCUCAACUGCAUGAAAG against LINC00264, for which the seed-corrected z-score was -0.13.

With UGACAUAUGAGUUCGAUGG against ZCCHC17, the seed-corrected z-score was found to be 0.589.

For the sequence UAGGUAGAAGUGAUUGUUC against ZFAND4, the seed-corrected z-score is 0.956.

The sequence UUUUUAACAGAGGUCUCCA against RAB42P1 showed a seed-corrected z-score of -0.18.

UGUCCAUAAACAGUAAAGG against ZNF30 yielded a seed-corrected z-score of -2.51.

Regarding AACAUCACCAAAUAGCUGG against LIMS1, the seed-corrected z-score stood at 0.191.

UAUCUAACUUCUGUCCCGC against HCCS yielded a seed-corrected z-score of 0.00186.

On to AUAGGGAGCACUUGGGAGC against C20orf24, for which the seed-corrected z-score was determined as -1.49.

Turning to UCAUUGUCUUCUAUCAAUC against FYN, the seed-corrected z-score was -0.739.

Regarding UCUCCUCCUCGAAAAGUGC against SLC12A7, the seed-corrected z-score stood at 0.16.

AUCUGAGUGGAAAAAGUCC against AHNAK2 had a seed-corrected z-score of 0.0875.

As to ACUUUCACAACGAUUUUCU against RPL34P34, the seed-corrected z-score is -2.47.

UGCAGAUGCGGAAAGCUGC against LOC388692 had a seed-corrected z-score of 0.336.

In the case of UUUGAGUCUAGUGGGAUAG against SLC22A10, the seed-corrected z-score was determined as 0.479.

As to UCAUUGUUCAAGGUCAUUC against ABTB2, the seed-corrected z-score was 0.182.

As for UAGAUUCUCGUGCACAGCC against KIFC3, the seed-corrected z-score was 0.0224.

Sequence UUCCUUGAUAGGUAUGUAU against LOC388813 registered a seed-corrected z-score of -0.0267.

The sequence UGGAGGUUAUGAUCAUUCC against OR51B6 yielded a seed-corrected z-score of -2.91.

For the sequence UUUGCUAUCUUGCUGAUGC against LINC00615, the seed-corrected z-score worked out at 0.184.

As for UUGGUAUCAAGGUCUACAC against DENND4B, the seed-corrected z-score was -0.319.

Sequence UCUCGUUUAUCUACAUCUC against AUTS2 yielded a seed-corrected z-score of 0.181.

With AUGGUAGUAAUCGCGGGCG against HSPA12B, the seed-corrected z-score was -2.44.

In turn, AAAGUUCUCAGGGUAGUGG against TOP3B yielded a seed-corrected z-score of -0.163.

For UAUUGACCAAGAUCACAUG against FASTKD2, the seed-corrected z-score is 0.878.

Sequence AUCUGCUUAAUCUUUACAC against OR51F2 yielded a seed-corrected z-score of -2.93.

With UUUGUCUUUUGCAUCUUUC against SFPQ, the seed-corrected z-score was -2.66.

For AAGUGAAUAGAAAACAUCC against SUN5, the seed-corrected z-score was 1.29.

With UUGGAAUACAUUGCCGUUC against SSR1, the seed-corrected z-score was -0.807.

The sequence UGUAUUAUCGUGUCCGAGC against CTNNBL1 registered a seed-corrected z-score of -0.748.

UUCCGACUCGCUGAAGUGC against RPS6KA4 came in with a seed-corrected z-score of 0.407.

As for UCAGGGUAUUCAUUGGUGC against INCA1, the seed-corrected z-score was -3.45.

In the case of AAAGAUACAUCUGCCUUCC against CMPK1, the seed-corrected z-score was -0.0168.

Regarding UAUUUGGGUGGUUCAGUUG against NEK6, the seed-corrected z-score is -0.0182.

For UAGUGUAAUUGGUCUAACC against POGZ, the seed-corrected z-score was found to be 0.928.

Take UGCUGCAUGACAUCCACCC against SORBS3: the seed-corrected z-score was 0.835.

As for UCUUUCUUUAGUCUGAGUG against NMUR2, the seed-corrected z-score was found to be 0.78.

For AUUCACACCAGUAUUAGUG against KIAA1456, the seed-corrected z-score is 0.152.

As for UAAUGGGCACGAAUGACGG against ST8SIA3, the seed-corrected z-score was 0.274.

UGUUGUAGUGGGCCAGACG against HIST1H2BG: the seed-corrected z-score is -2.35.

Turning to UCAGGAUGAUGUGUGGGAU against KRTAP5-11, the seed-corrected z-score is -1.11.

Sequence UAGAAUUUCUCGUACAACC against RALGPS1 returned a seed-corrected z-score of 0.75.

UCACGUGUAAAGGAUCACG against RTN4IP1 showed a seed-corrected z-score of 0.0887.

Turning to UUCGUAUUAAGAACUGCAG against PSMD1, the seed-corrected z-score was -2.79.

The sequence UCGUCUAAAACCAGGAUGC against ABCC3 displayed a seed-corrected z-score of -0.496.

Turning to AACCGAAGGAGAUUCCUGG against C8orf49, the seed-corrected z-score turned out to be 0.161.

The sequence AAAACGAUCAAAAUCUGUC against RPL14P1 yielded a seed-corrected z-score of -3.16.

The sequence AAUUCACAUGUUGUAAUCC against STRADBP1 gave a seed-corrected z-score of -0.053.

The sequence UUUCCUAUUCACAAGAGCG against FHIT showed a seed-corrected z-score of 1.2.

AAUCGCAUUGUUCAUGUCC against OR6K3 yielded a seed-corrected z-score of -1.67.

For the sequence UCCUUGCAAAUCUCCGACC against LTBP3, the seed-corrected z-score is -1.01.

Turning to AAACCGAUAAGAACUGAGA against TMEM41A, the seed-corrected z-score is 0.54.

Turning to AAACCUAUUAACUUCAAGC against CHKA, the seed-corrected z-score was -0.134.

The sequence AAAGUUGAGGGUAGCACUC against AP5B1 yielded a seed-corrected z-score of 0.334.

AUGGGUCUCAUGCUCCUCU against TMEM74B displayed a seed-corrected z-score of -2.13.

Consider UUAAUGAAUCUACAGUCCG against OTOR, for which the seed-corrected z-score was found to be 0.51.

Regarding AGUAUAUCACACUUGAUCC against COL4A4, the seed-corrected z-score was -0.00727.

In the case of UAAAUUUGCAUGAAGGUGU against TMEM179, the seed-corrected z-score turned out to be 0.108.

In the case of UCUAGGAGCAGCGCAACUG against ANKRD29, the seed-corrected z-score was -0.882.

AAGGUAAACGAUUAAAUUG against LAMTOR3 registered a seed-corrected z-score of 0.248.

In the case of UACAGUAGCACUGCCCUGU against LAMA5, the seed-corrected z-score is -2.69.

On to ACAUUGGUACCUGUCAUCC against GLYCTK, for which the seed-corrected z-score came to 0.203.

Consider AAAAUAUAGAUAUCUAUGC against GADD45B, for which the seed-corrected z-score was found to be 1.35.

AGCAGCAUCAUUCUCAUGU against LOXL4 returned a seed-corrected z-score of 0.376.
